Several values for one entry are separate records, joined by “and”; a condition that tells them apart may be missing. Equal values may be shown once. The campaign covered roughly 5,500 compounds. About 2,000 (36%) were called active. Inconclusive results (about 18%) are left out. No stated cut-off is given here; in the data, active means normalized growth mostly below about 0.91 (no sharp cut-off); inconclusive means no clear call, values can overlap the other calls; inactive means mostly above about 0.92. This is one part of the list.
Test: chemical genetic growth profiling, strain panel (AID 1159580);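 further: tested at 20 µM; growth read once vehicle control cultures reached saturation at 30 °C; 1 = growth at the plate median or of vehicle wells; lower values mean less growth of the strain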
Conditions: growth OD
[1] = S. cerevisiae deletion strains, locus YAL013W, strain DEP1, hits give low values
[2] = S. cerevisiae deletion strains, locus YBR229C, strain ROT2, hits give low values
[3] = S. cerevisiae deletion strains, locus YDL101C, strain DUN1, hits give low values
[4] = S. cerevisiae deletion strains, locus YDR150W, strain NUM1, hits give low values
[5] = S. cerevisiae deletion strains, locus YEL061C, strain CIN8, hits give low values
[6] = S. cerevisiae deletion strains, locus YGR078C, strain PAC10, hits give low values
[7] = S. cerevisiae deletion strains, locus YHR030C, strain SLT2, hits give low values
[8] = S. cerevisiae deletion strains, locus YHR087W, strain rtc3, hits give low values
[9] = S. cerevisiae deletion strains, locus YJL187C, strain SWE1, hits give low values
[10] = S. cerevisiae deletion strains, locus YJR043C, strain POL32, hits give low values
[11] = S. cerevisiae deletion strains, locus YJR075W, strain HOC1, hits give low values
[12] = S. cerevisiae deletion strains, locus YLR039C, strain RIC1, hits give low values
[13] = S. cerevisiae deletion strains, locus YLR058C, strain SHM2 (second series), hits give low values
[14] = S. cerevisiae deletion strains, locus YLR085C, strain ARP6, hits give low values
[15] = S. cerevisiae deletion strains, locus YLR262C, strain YPT6, hits give low values
[16] = S. cerevisiae deletion strains, locus YML094W, strain GIM5, hits give low values
[17] = S. cerevisiae deletion strains, locus YMR219W, strain ESC1, hits give low values
[18] = S. cerevisiae deletion strains, locus YMR263W, strain SAP30, hits give low values
[19] = S. cerevisiae deletion strains, locus YNL153C, strain GIM3, hits give low values
[20] = S. cerevisiae deletion strains, locus YNL298W, strain CLA4 (second series), hits give low values
[21] = S. cerevisiae deletion strains, locus YNL322C, strain KRE1, hits give low values
[22] = S. cerevisiae deletion strains, locus YNR030W, strain Alg12, hits give low values
[23] = S. cerevisiae deletion strains, locus YOL006C, strain TOP1, hits give low values
[24] = S. cerevisiae deletion strains, locus YPL055C, strain LGE1, hits give low values
[25] = S. cerevisiae deletion strains, locus YPL241C, strain CIN2, hits give low values
[26] = S. cerevisiae deletion strains, locus YPR135W, strain CTF4, hits give low values
[27] = S. cerevisiae deletion strains, locus YGR229C, strain SMI1, hits give low values
[28] = S. cerevisiae deletion strains, locus YMR307W, strain GAS1, hits give low values

Measured: normalized growth

CSC(=Nc1ccc(C(C)C)cc1)NC#N
inactive: [1] 0.993 | [2] 0.978 | [3] 1.02 | [4] 0.916 | [5] 1 | [6] 0.98 | [7] 0.88 | [8] 0.97 | [9] 0.981 | [10] 0.982 | [11] 0.936 | [12] 0.971 | [13] 0.955 | [14] 0.86 | [15] 0.943 | [16] 1.04 | [17] 0.97 | [18] 0.978 | S. cerevisiae deletion strains, locus YNL128W, strain TEP1, hits give low values 0.965 | [19] 1 | [20] 0.947 | [21] 0.986 | [22] 0.988 | [23] 0.839 | [24] 0.985 | [25] 0.908 | [26] 0.855

FC(F)(F)c1ccc(-n2cncn2)nc1
inactive: [1] 1.03 | [2] 1.01 | [3] 1 | [4] 0.988 | [5] 1.01 | [6] 1.01 | [27] 1.01 | [7] 1.09 | [8] 1.02 | [9] 1.01 | [10] 1.02 | [11] 0.99 | [12] 1.04 | [13] 1 | [15] 1.01 | [16] 1.07 | [17] 1.01 | [18] 1.01 | [28] 1.08 | [19] 0.996 | [20] 1.07 | [21] 1 | [22] 1.04 | [23] 1.25 | [24] 1.07 | [25] 1 | [26] 1.15
active: [14] 1.24 [resistant]

Cc1onc(-c2c(F)cccc2Cl)c1C(=O)N1CCN(c2ncccc2C(F)(F)F)CC1
inactive: [1] 0.98 | [2] 0.975 | [3] 0.977 | S. cerevisiae deletion strains, locus YDL134C, strain PPH21, hits give low values 0.993 | [4] 0.972 | [5] 0.952 | [6] 1.01 | [7] 0.928 | [8] 0.964 | [9] 0.988 | [10] 1 | [11] 1.01 | S. cerevisiae deletion strains, locus YKL190W, strain CNB1, hits give low values 1 | [12] 0.993 | [13] 0.987 | [14] 1.02 | [15] 0.98 | [16] 0.969 | [17] 0.984 | [18] 1.01 | [28] 1.07 | [19] 1 | [20] 0.965 | [21] 0.977 | [22] 0.99 | [24] 0.977 | [25] 1.08 | [26] 0.993

O=C(c1ccc(Cl)cc1)N1CCN(c2ccc(C(F)(F)F)cn2)CC1
inactive: [1] 0.934 | S. cerevisiae deletion strains, locus YAR019C, strain CDC15, hits give low values 0.973 | S. cerevisiae deletion strains, locus YBL105C, strain PKC1, hits give low values 0.992 | S. cerevisiae deletion strains, locus YBR135W, strain CKS1, hits give low values 0.997 | S. cerevisiae deletion strains, locus YBR136W, strain MEC1, hits give low values 0.988 | S. cerevisiae deletion strains, locus YBR160W, strain CDC28, hits give low values 0.973 | S. cerevisiae deletion strains, locus YDL017W, strain CDC7, hits give low values 0.995 | S. cerevisiae deletion strains, locus YDL028C, strain MPS1, hits give low values 0.968 | [3] 0.986 and 0.988 | S. cerevisiae deletion strains, locus YDL108W, strain KIN28, hits give low values 0.979 | S. cerevisiae deletion strains, locus YDL132W, strain cdc53, hits give low values 0.988 | S. cerevisiae deletion strains, locus YDL214C, strain PRR2, hits give low values 0.937 | S. cerevisiae deletion strains, locus YDR052C, strain DBF4, hits give low values 1 | S. cerevisiae deletion strains, locus YDR054C, strain cdc34, hits give low values 0.978 | [4] 0.843 | S. cerevisiae deletion strains, locus YDR226W, strain ADK1, hits give low values 0.979 | S. cerevisiae deletion strains, locus YDR477W, strain SNF1, hits give low values 0.936 | S. cerevisiae deletion strains, locus YER123W, strain YCK3, hits give low values 0.913 | S. cerevisiae deletion strains, locus YER133W, strain GLC7, hits give low values 0.955 | S. cerevisiae deletion strains, locus YFL009W, strain cdc4, hits give low values 0.967 | S. cerevisiae deletion strains, locus YFL029C, strain CAK1, hits give low values 0.981 | S. cerevisiae deletion strains, locus YFR003C, strain YPI1, hits give low values 0.993 | S. cerevisiae deletion strains, locus YFR019W, strain FAB1, hits give low values 0.968 | S. cerevisiae deletion strains, locus YFR028C, strain CDC14, hits give low values 0.978 | S. cerevisiae deletion strains, locus YGR040W, strain KSS1, hits give low values 0.954 | S. cerevisiae deletion strains, locus YGR052W, strain FMP48, hits give low values 0.978 | [6] 0.933 | S. cerevisiae deletion strains, locus YGR092W, strain DBF2, hits give low values 0.89 | S. cerevisiae deletion strains, locus YHR079C, strain IRE1, hits give low values 0.88 | S. cerevisiae deletion strains, locus YHR082C, strain KSP1, hits give low values 0.96 | [8] 0.947 | S. cerevisiae deletion strains, locus YHR205W, strain SCH9, hits give low values 0.857 | S. cerevisiae deletion strains, locus YIL147C, strain SLN1, hits give low values 0.986 | S. cerevisiae deletion strains, locus YJL095W, strain BCK1, hits give low values 0.892 | S. cerevisiae deletion strains, locus YJL128C, strain PBS2, hits give low values 0.942 | S. cerevisiae deletion strains, locus YJL157C, strain FAR1, hits give low values 0.979 | S. cerevisiae deletion strains, locus YJR016C, strain ILV3, hits give low values 0.986 | [10] 0.993 | S. cerevisiae deletion strains, locus YJR066W, strain TOR1 (second series), hits give low values 0.974 | S. cerevisiae deletion strains, locus YJR066W, strain TOR1, hits give low values 0.891 | S. cerevisiae deletion strains, locus YKL048C, strain ELM1, hits give low values 0.963 | S. cerevisiae deletion strains, locus YKL067W, strain YNK1, hits give low values 0.925 | S. cerevisiae deletion strains, locus YKL101W, strain HSL1, hits give low values 0.911 | S. cerevisiae deletion strains, locus YKL193C, strain SDS22, hits give low values 0.988 | S. cerevisiae deletion strains, locus YKL203C, strain TOR2, hits give low values 1.02 | [12] 1.16 | [13] 0.974 | S. cerevisiae deletion strains, locus YLR133W, strain CKI1, hits give low values 0.95 | [15] 1.1 | S. cerevisiae deletion strains, locus YLR403W, strain SFP1, hits give low values 0.957 | S. cerevisiae deletion strains, locus YML070W, strain DAK1, hits give low values 0.921 | S. cerevisiae deletion strains, locus YMR001C, strain CDC5, hits give low values 0.977 | S. cerevisiae deletion strains, locus YMR205C, strain PFK2 (second series), hits give low values 0.957 | [17] 0.958 | [18] 0.963 | S. cerevisiae deletion strains, locus YMR277W, strain FCP1, hits give low values 0.962 | S. cerevisiae deletion strains, locus YNL006W, strain LST8, hits give low values 0.983 | S. cerevisiae deletion strains, locus YNL020C, strain ARK1, hits give low values 0.956 | S. cerevisiae deletion strains, locus YNL161W, strain CBK1, hits give low values 0.994 | S. cerevisiae deletion strains, locus YNL183C, strain NPR1, hits give low values 0.979 | S. cerevisiae deletion strains, locus YNL207W, strain RIO2, hits give low values 0.985 | S. cerevisiae deletion strains, locus YNL222W, strain SSU72, hits give low values 0.982 | S. cerevisiae deletion strains, locus YNL307C, strain MCK1 (second series), hits give low values 0.931 | [21] 0.982 | S. cerevisiae deletion strains, locus YOL078W, strain AVO1, hits give low values 0.982 | S. cerevisiae deletion strains, locus YOL136C, strain PFK27, hits give low values 0.908 | S. cerevisiae deletion strains, locus YOR061W, strain CKA2, hits give low values 0.965 | S. cerevisiae deletion strains, locus YOR119C, strain RIO1, hits give low values 0.958 | S. cerevisiae deletion strains, locus YOR231W, strain MKK1, hits give low values 0.853 | S. cerevisiae deletion strains, locus YOR329C, strain SCD5, hits give low values 0.992 | S. cerevisiae deletion strains, locus YPL031C, strain PHO85, hits give low values 0.941 | [24] 0.919 | S. cerevisiae deletion strains, locus YPL153C, strain RAD53, hits give low values 0.93 | S. cerevisiae deletion strains, locus YPL204W, strain HRR25, hits give low values 0.963 | S. cerevisiae deletion strains, locus YPL209C, strain IPL1, hits give low values 0.991 | [25] 1.01 | S. cerevisiae deletion strains, locus YPR025C, strain CCL1, hits give low values 0.987 | S. cerevisiae deletion strains, locus YPR106W, strain ISR1, hits give low values 0.975 | S. cerevisiae deletion strains, locus YPR111W, strain DBF20, hits give low values 0.955 | [26] 0.671 | S. cerevisiae deletion strains, strain NNK1, hits give low values 0.977 | S. cerevisiae deletion strains, strain TSCII, hits give low values 0.972
active: [2] 0.824 | [5] 0.8 | [27] 0.551 | [7] 0.0888 and 0.729 | [11] 1.11 [resistant] | [14] 0.436 | S. cerevisiae deletion strains, locus YLR113W, strain HOG1, hits give low values 0.813 | [16] 0.802 | [28] 0.272 | [19] 0.911 | [20] 0.563 | [22] 0.861 | [23] 0.661 | S. cerevisiae deletion strains, locus YPL256C, strain CLN2, hits give low values 0.8 | S. cerevisiae strains, strain wild type, hits give low values 0.862

Reference: PubChem BioAssay AID1159580 (chemical genetic matrix, 2015)
